Reference: PubChem BioAssay AID492948 (National Center for Advancing Translational Sciences (NCATS), 2010)
Results filed as inconclusive are left out. Active and inactive are the calls of the source. Calls come from the whole dose curve; as a rule, active = well fitted activation curve with a large enough effect; inconclusive = small, poorly fitted or top-dose-only effect; inactive = no such curve, though single readings can be large or run the other way.

Experiment: qHTS Assay for Agonists of the Relaxin Receptor RXFP1: V1B Hit Validation;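 note: counter-screen in HEK293 cells expressing V1B rather than RXFP1 for selectivity; nearly all actives have a fitted effect of over 65% in size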;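 for activation: cAMP accumulation with PDE4 inhibitor Ro 20-1724 present during compound exposure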
Conditions: HEK293 V1B cells, cAMP TR-FRET, 30 min; series mostly up to 115 µM
Method in brief: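 Cells: HEK293, 2000/well. Cpd 30 min, 37C, 5% CO2, + PDE4 inhibitor Ro 20174. Lyse, HTRF cAMP, 30 min RT. Norm: buffer = 0%, porcine relaxin 29 nM = 100%.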
Potency is the fitted concentration of half-maximal effect.

Structure (SMILES)	Potency
COCCNC(=O)NC(=O)COC(=O)C12CC3CC(CC(NC(C)=O)(C3)C1)C2	inactive
CC1CCCCN1C(=O)c1ccccc1NC(=O)c1ccco1 (configuration not stated)	inactive
O=C(O)CCSc1ccc2ccccc2n1	6.15 µM (active)
COc1ccc(Cl)cc1-c1n[nH]c(=S)o1	4.35 µM (active)
CCc1ccc(-c2nc3ccc(Br)cc3c(C(=O)O)c2C)s1	3.46 µM (active)
COc1ccc(/C=C2/SC(=O)N(CCC(=O)Nc3ccc(C)cc3)C2=O)cc1OC	inactive
Cn1c(N)c(C(=O)CSc2nn(-c3ccc(F)cc3)c(=S)s2)c(=O)n(C)c1=O	19.4 µM (active)
CCN(CC)S(=O)(=O)c1ccc2c(c1)N(CC(=O)Nc1cccnc1Cl)C(=O)CO2	17.3 µM (active)
CCS(=O)(=O)c1nc(S(=O)(=O)c2ccc(Cl)cc2)c(N2CCN(CCO)CC2)s1	34.6 µM (active)
Cc1ccc(CN(C)C(=O)c2ccccc2NC(=O)c2ccccc2)o1	inactive
O=C(O)c1cc(-c2ccc(Br)s2)nc2ccccc12	3.46 µM (active)
NC(=S)c1cc2ccc(O)cc2oc1=O	4.35 µM (active)
CN(C)S(=O)(=O)c1ccc(C(=O)OCC(=O)Nc2cccnc2Cl)cc1	19.4 µM (active)
COc1ccccc1NC(=O)CCCc1nnc2n(C)c(=O)c3sccc3n12	13.8 µM (active)
O=C(Nc1ccccc1C(=O)Nc1ccccc1)c1ccco1	inactive
Brc1ccc2ncnc(NCc3cccnc3)c2c1	38.9 µM (active)
O=C(Nc1ccccc1C(=O)Nc1ccc(F)cc1)c1ccco1	inactive
Cc1ccc(C(=O)Nc2cccc(C(F)(F)F)c2)cc1NC(=O)c1cnnc2ccccc12	inactive
O=C(O)CNC(=O)c1ccccc1NC(=O)c1ccco1	inactive

Structure (SMILES)	Potency
CCOC(=O)CNC(=O)CSc1ccc2nnc(-c3cccnc3)n2n1	inactive
CN1C(=O)c2ccc(C(=O)Nc3ccc(Br)cn3)cc2C1=O	21.8 µM (active)
O=C(NC1CCCCCC1)c1cc2c(=O)n3ccccc3nc2s1	38.9 µM (active)
Cc1ccccc1OCC(=O)Nc1sc(C(=O)Nc2cccc(C)c2C)c(C)c1C#N	6.15 µM (active)
Cc1cc(C)c(NC(=O)CS(=O)CC(=O)Nc2ccc(F)cc2F)c(C)c1 (configuration not stated)	inactive
CCOc1ccc2cc(C#N)c(SCC(=O)NC(C)CC)nc2c1 (configuration not stated)	5.48 µM (active)
CC[N+](CC)(CCCCS(=O)(=O)[O-])CCNP1(=O)C=C(c2ccccc2)OC(c2ccccc2)=C1	38.9 µM (active)
COC(=O)Cn1cnc2c(C#N)c3n(c2c1=O)CCCCC3	13.8 µM (active)
O=C(O)c1cc(-c2ccco2)nc2ccc(Br)cc12	19.4 µM (active)
O=C(Nc1ccccc1C(=O)N1CCN(c2ccccc2)CC1)c1ccco1	inactive
CCCC(=O)Nc1ncnc2c1ncn2[C@@H]1O[C@@H]2OP(=O)(O)OC[C@H]2[C@H]1OC(=O)CCC	0.868 µM (active)
NCCNC(=O)Cc1ccc(NC(=O)Cc2ccc(Nc3ncnc4c3ncn4[C@@H]3O[C@H](CO)[C@@H](O)[C@H]3O)cc2)cc1	2.75 µM (active)
C[C@H](Cc1ccccc1)Nc1ncnc2c1ncn2[C@@H]1O[C@H](CO)[C@@H](O)[C@H]1O	21.9 µM (active)
Nc1ncnc2c1ncn2[C@@H]1O[C@H](COS(=O)(=O)O)[C@@H](O)[C@H]1O	6.9 µM (active)
O=C(CCc1nnc2ccc(N3CCC4(CC3)OCCO4)nn12)NCc1ccc(F)cc1	38.9 µM (active)
CC1(C)Cc2nc3sc4c(SCC(=O)NC(c5ccccc5)c5ccccc5)ncnc4c3cc2CO1	3.46 µM (active)
CC(=O)Nc1ccc(NC(=O)CSc2ccc3nnc(-c4cccnc4)n3n2)cc1	13.8 µM (active)
CCOP1(=O)OCC2OC(n3cnc4c(N)ncnc43)C(O)C2O1 (configuration not stated)	12.3 µM (active)
